# From the supplement of paper PMC9588786
# ± gives the standard deviation of the averaged measurements.
# System: HT-1080
# Test: relative cell viability with RSL3 co-treatment (fraction of control); higher = stronger protection from RSL3-induced ferroptosis (higher viability)
# Conditions: 10 µM
# 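Note: viability read as CCK-8 absorbance at 450 nm in cells co-exposed to the GPX4 inhibitor RSL3, relative to a 0.01% DMSO vehicle control.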
row,Compound,relative cell viability
1,CCN1CCN(C(=O)Cc2ccc(Nc3ncc(F)c(Nc4ccc(C(=O)Nc5ccccc5Cl)cc4)n3)cc2)CC1 [Aurora A Inhibitor I],0.473 ± 0.13
2,COc1ccc(N(C(=O)Oc2c(C)cccc2C)c2ccnc(Nc3ccc(N4CCN(C)CC4)cc3)n2)c(OC)c1,0.8133 ± 0.0058
3,Cn1cc(C2=C(c3cn(C4CCN(Cc5ccccn5)CC4)c4ccccc34)C(=O)NC2=O)c2ccccc21,0.807 ± 0.061
4,C/C(O)=C(\C#N)C(=O)Nc1cc(Br)ccc1Br,0.54 ± 0.085
5,COc1ccc2c(c1)/C(=C/c1cnc[nH]1)C(=O)N2,0.797 ± 0.011
6,CC(C)(C)c1cc(C=C(C#N)C#N)cc(Br)c1O,0.473 ± 0.015
7,Cc1ccccc1-n1c(Cn2ncc3c(N)ncnc32)nc2cccc(C)c2c1=O,0.727 ± 0.049
8,O=c1[nH]c2ccc(Cl)cc2c(N[C@@H]2CN3CCC2CC3)c1-c1nc2ccccc2[nH]1,0.63 ± 0.046
9,CC(C)(C)c1cc(C=C(C#N)C#N)cc(C(C)(C)C)c1O [Tyrphostin 9],0.413 ± 0.021
